Among the data in the supplement of paper PMC6555819 are PBM binding z-score values, retold here.

The first test concerns RARb homodimer (NR concentration 270 nM). The experiment in a line: PBM binding z-score (relative to random genomic background probes); higher = stronger binding; sequences stand for … in GC…GCGATTGACAGCGTAGAATGAAGG
In a few lines:
(§1)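 Random background probes are the reference for binding z-scores. These scores derive from regression-normalized fluorescence on custom Agilent 4×180K protein-binding microarrays incubated 1 h with ligand-free nuclear receptor dimers. Binding was detected with antibodies against each partner (one per run).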
In turn, CGAACTAGGTCAGAACAGGACGGTGAAGGATGAT had a PBM binding z-score of 1.69.

Sequence CCTATTAGTTGACCAAAAGGGCAACCGAAGCTCG gave a PBM binding z-score of 3.11.

On to ATATGTAGGTTACATCCGGGTCATTCCGGCTATG, for which the PBM binding z-score turned out to be 2.71.

For the sequence CCTACTGGGCCAAGATCATTGATCAGTCAAAGCA, the PBM binding z-score was -0.51.

TCATATAGGTAAAGGTAAAAGTCGAACGATATGA gave a PBM binding z-score of 0.156.

ACAGACAGGTGATGACGGTAACTCAGGCTATCAT registered a PBM binding z-score of 0.213.

ATCTCTATGTAAAGATAGTTCAGTGAATGCAAAT displayed a PBM binding z-score of 0.692.

In the case of CGAACTTGGTCAGAACAGGACAGTGAAGGATGAT, the PBM binding z-score was determined as 0.311.

In turn, CCTACTGGGCCATTCAGAGCTCATTGATCATATG showed a PBM binding z-score of -0.346.

For TCATGTAGATCAATAGAGGTTAAGAAAGTGCGCT, the PBM binding z-score turned out to be 1.44.

Sequence TGGCAAAGTTCAAAGGTAACGTAAGTATCCACAC returned a PBM binding z-score of 4.03.

Regarding GGAACAAGGGCAAAGTTGATAGCATCTGTCGACG, the PBM binding z-score was determined as 1.5.

As to GATACAGGGTCCAGGCCAGAGTACGCGTATTGAT, the PBM binding z-score is 0.265.

For GGAACGAGGGCATTCGAGCTGATAGCATGGCGAT, the PBM binding z-score stood at 0.164.

Regarding CGAACTAGGTCAGAACAGGACAGCGAAGGATGAT, the PBM binding z-score stood at 2.08.

In turn, GCTTACGGGTCAAAGGTTATAGCATGAATAGAAT returned a PBM binding z-score of 3.25.

TGATATAGGTAAATGCTAGGTGAAAGTCCGATCT had a PBM binding z-score of 0.551.

In turn, CCGAATGGGGCATAAGGTTACCATAAGCCAGCCC came in with a PBM binding z-score of 1.7.

CCTGGGAGGACAACAGGAGGTCAGAGCTGCCAGA: the PBM binding z-score was 3.72.

TCACATAGGTAATACAGGTGAAAGTCGGCATCTA gave a PBM binding z-score of 0.573.

In turn, CCTCGGAGGACAGAAGGTCAGAGTTGTCCGCTTT came in with a PBM binding z-score of 3.6.

As for ATCTCTAGGTAAAGTTCGGTGAAAGATCGATAGA, the PBM binding z-score worked out at 0.59.

CCGACTGTGGCAGAAAGGTTACCATACCATCCGG showed a PBM binding z-score of 1.82.

TCTAGTTGGTCAAAGGACACACACTCGAAATGCG returned a PBM binding z-score of 1.99.

AATACAGGGTCACTAGGCTAGAGTAGGTACGAAT: the PBM binding z-score was found to be 3.33.

As for TGTGCTAGGTCAGTTGGTCAGCTAACGAGCTGCC, the PBM binding z-score was 2.66.

ATATGTAGGTTATCGGGTCATCCAGTTTGCGCAT displayed a PBM binding z-score of 3.46.

In turn, CCTAGTTGGTCAGGAGGTCTCACACCGGATATGA had a PBM binding z-score of 1.11.

In turn, TCTTGTAGATCAATATAGGTTAAGAAAGTGCGCT yielded a PBM binding z-score of 0.819.

Consider GTACCAAGGTGAATAGGCCGTTGATGAGTAGGCG, for which the PBM binding z-score came out at 0.865.

Take TCTGCTAGGGCAGTTGGTCAGCTAACGAGCTGCC: the PBM binding z-score stood at 0.33.

AGTCAAAATTCATCTAGGTAACGTAAGATATGCT displayed a PBM binding z-score of -0.349.

The sequence CCAGACAGGTGAGAAGGTTACTCAGCCTCGATTA showed a PBM binding z-score of 1.63.

AGTCAAAGTTCAGGACGAGGTAACATAAAGCACG yielded a PBM binding z-score of 3.26.

Sequence TGAATGAGGTTAAAGATCAGGGACCGTGGCGTCG displayed a PBM binding z-score of 0.662.

Consider CAAAGTAGGTCAAAGGTCAAAGTCGAGCCAACCA, for which the PBM binding z-score turned out to be 5.32.

CCTTACGGGTCACTCCAGGTTATGGCATCGGAGT had a PBM binding z-score of 3.07.

As to GCTTACGGGACAAAGGTTATAGCATGAATAGAAT, the PBM binding z-score stood at 1.47.

Take ACTATTAGTTGAGACGAGGGCAATCGATAGGTTG: the PBM binding z-score amounted to 0.955.

Take CTCGAAAGGTCCTGCTCAGGTGAGTATACCAAAC: the PBM binding z-score came out at 0.614.

The subject of a further test is RARg:RXRa (NR concentration 270 nM, RXRa partner concentration 90 nM). The test is described as above. The method, boiled down:
as §1
Sequence CGAACTAGGTCAGAACAGGACGGTGAAGGATGAT gave a PBM binding z-score of 2.3.

Take CCTATTAGTTGACCAAAAGGGCAACCGAAGCTCG: the PBM binding z-score amounted to 2.31.

On to ATATGTAGGTTACATCCGGGTCATTCCGGCTATG, for which the PBM binding z-score stood at 3.56.

As for CCTACTGGGCCAAGATCATTGATCAGTCAAAGCA, the PBM binding z-score is -0.246.

Regarding TCATATAGGTAAAGGTAAAAGTCGAACGATATGA, the PBM binding z-score was determined as 0.701.

On to ACAGACAGGTGATGACGGTAACTCAGGCTATCAT, for which the PBM binding z-score was 0.122.

In the case of ATCTCTATGTAAAGATAGTTCAGTGAATGCAAAT, the PBM binding z-score turned out to be 0.486.

CGAACTTGGTCAGAACAGGACAGTGAAGGATGAT: the PBM binding z-score stood at 0.432.

Turning to CCTACTGGGCCATTCAGAGCTCATTGATCATATG, the PBM binding z-score is -0.434.

Sequence TCATGTAGATCAATAGAGGTTAAGAAAGTGCGCT gave a PBM binding z-score of 0.871.

Sequence TGGCAAAGTTCAAAGGTAACGTAAGTATCCACAC displayed a PBM binding z-score of 6.21.

Sequence GGAACAAGGGCAAAGTTGATAGCATCTGTCGACG registered a PBM binding z-score of 1.92.

As to GATACAGGGTCCAGGCCAGAGTACGCGTATTGAT, the PBM binding z-score is 0.144.

As for GGAACGAGGGCATTCGAGCTGATAGCATGGCGAT, the PBM binding z-score stood at 0.737.

CGAACTAGGTCAGAACAGGACAGCGAAGGATGAT displayed a PBM binding z-score of 2.39.

As to GCTTACGGGTCAAAGGTTATAGCATGAATAGAAT, the PBM binding z-score turned out to be 6.76.

In turn, TGATATAGGTAAATGCTAGGTGAAAGTCCGATCT gave a PBM binding z-score of 0.276.

Sequence CCGAATGGGGCATAAGGTTACCATAAGCCAGCCC registered a PBM binding z-score of 1.67.

As for CCTGGGAGGACAACAGGAGGTCAGAGCTGCCAGA, the PBM binding z-score was 3.71.

Sequence TCACATAGGTAATACAGGTGAAAGTCGGCATCTA came in with a PBM binding z-score of 0.559.

With CCTCGGAGGACAGAAGGTCAGAGTTGTCCGCTTT, the PBM binding z-score is 3.24.

The sequence ATCTCTAGGTAAAGTTCGGTGAAAGATCGATAGA had a PBM binding z-score of 0.582.

The sequence CCGACTGTGGCAGAAAGGTTACCATACCATCCGG yielded a PBM binding z-score of 1.02.

Sequence TCTAGTTGGTCAAAGGACACACACTCGAAATGCG had a PBM binding z-score of 1.75.

As for AATACAGGGTCACTAGGCTAGAGTAGGTACGAAT, the PBM binding z-score was 4.95.

In turn, TGTGCTAGGTCAGTTGGTCAGCTAACGAGCTGCC came in with a PBM binding z-score of 2.6.

In turn, ATATGTAGGTTATCGGGTCATCCAGTTTGCGCAT showed a PBM binding z-score of 3.7.

CCTAGTTGGTCAGGAGGTCTCACACCGGATATGA displayed a PBM binding z-score of 0.617.

As to TCTTGTAGATCAATATAGGTTAAGAAAGTGCGCT, the PBM binding z-score turned out to be 0.579.

GTACCAAGGTGAATAGGCCGTTGATGAGTAGGCG: the PBM binding z-score was found to be 0.98.

As to TCTGCTAGGGCAGTTGGTCAGCTAACGAGCTGCC, the PBM binding z-score was -0.0411.

The sequence AGTCAAAATTCATCTAGGTAACGTAAGATATGCT registered a PBM binding z-score of 0.038.

CCAGACAGGTGAGAAGGTTACTCAGCCTCGATTA returned a PBM binding z-score of 1.67.

In turn, AGTCAAAGTTCAGGACGAGGTAACATAAAGCACG showed a PBM binding z-score of 4.89.

As to TGAATGAGGTTAAAGATCAGGGACCGTGGCGTCG, the PBM binding z-score is 2.38.

Turning to CAAAGTAGGTCAAAGGTCAAAGTCGAGCCAACCA, the PBM binding z-score was found to be 8.87.

For the sequence CCTTACGGGTCACTCCAGGTTATGGCATCGGAGT, the PBM binding z-score is 4.46.

Take GCTTACGGGACAAAGGTTATAGCATGAATAGAAT: the PBM binding z-score is 2.52.

In turn, ACTATTAGTTGAGACGAGGGCAATCGATAGGTTG had a PBM binding z-score of 0.898.

Sequence CTCGAAAGGTCCTGCTCAGGTGAGTATACCAAAC yielded a PBM binding z-score of 0.95.
